The structures appear in SMILES notation. Results filed as inconclusive are left out. Activity calls are given as the source filed them. Calls follow the shape of the dose curve; as a rule, active = well fitted curve in the direction sought with a large enough effect in the signal ratio, with a control signal flat (not every such curve was filed as active); inconclusive = small, poorly fitted or top-dose-only effect, or effect the other way, or a change in a side signal; inactive = no such curve, though single readings can be large or run the other way; the % refers to the signal ratio.

The assay deals with Estrogen receptor (Homo sapiens) (UniProt P03372). Briefly: qHTS assay for small molecule antagonists of estrogen receptor alpha signaling (AID 588513). The conditions noted are these: ER-alpha-UAS-bla HEK293, beta-lactamase ratio, antagonist mode; series mostly up to 76.9 µM. From the text: NIH Chemical Genomics Center [NCGC]
Chain of Estrogen receptor (Homo sapiens) (P03372 whole entry, looked up): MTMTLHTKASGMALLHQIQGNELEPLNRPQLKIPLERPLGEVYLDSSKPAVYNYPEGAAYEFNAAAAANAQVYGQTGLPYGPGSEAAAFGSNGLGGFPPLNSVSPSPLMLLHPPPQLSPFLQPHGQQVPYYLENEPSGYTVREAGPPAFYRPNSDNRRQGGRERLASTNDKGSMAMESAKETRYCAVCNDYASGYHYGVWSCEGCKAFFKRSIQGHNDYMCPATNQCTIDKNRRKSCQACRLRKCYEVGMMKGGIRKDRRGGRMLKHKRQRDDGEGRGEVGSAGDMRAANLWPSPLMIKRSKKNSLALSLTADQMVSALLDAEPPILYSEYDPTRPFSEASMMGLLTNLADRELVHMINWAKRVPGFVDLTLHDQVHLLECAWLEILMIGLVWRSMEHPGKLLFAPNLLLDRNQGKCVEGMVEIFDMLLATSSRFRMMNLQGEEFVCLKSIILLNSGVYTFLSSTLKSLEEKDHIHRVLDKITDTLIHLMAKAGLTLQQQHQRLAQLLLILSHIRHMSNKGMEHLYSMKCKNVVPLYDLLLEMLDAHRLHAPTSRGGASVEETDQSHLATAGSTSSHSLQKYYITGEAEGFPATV
U.S. Environmental Protection Agency [EPA]
National Institutes of Environmental Health Sciences [NIEHS]
National Toxicology Program [NTP]
Estrogen receptor alpha (ER-alpha) is an important member of nuclear hormone receptors. ER-alpha plays important role in breast cancer as well as in other women's health issues. The majority of breast cancers is estrogen receptor (ER) positive and depends on estrogen for growth. There is also growing concern for some of environmental chemicals which may contribute the increasing the incidence of breast cancer. Therefore, it is important to understand the effect of environmental chemicals in ER-alpha signaling pathway.
NCGC Assay Protocol Summary
Using a beta-lactamase reporter-gene under control of the ER response element, a cell-based assay [ER-alpha-UAS-bla GripTiteTM cell-Based Assay from Invitrogen] was used to measure ER-alpha signaling pathway in antagonist mode. ER-alpha-UAS-bla-GripTite HEK 293 cells were used with assay medium containing 2% charcoal/dextran treated FBS, 0.1 mM NEAA and 1 mM sodium pyruvate. Cells were cultured in this assay medium overnight in the flasks before the assay. The assay was performed in clear bottom black Greiner 1536-well plates. 17-beta-estradiol was used as a positive control in the screen. Library compounds were measured for their ability to inhibit the reporter gene activity. Compounds were screened in a titration series in 1536-well format. […] Data was normalized relative to 17-beta-estradiol control (0.5nM, 100%), and DMSO only wells (basal, 0%). Concentration-response titration points for each compound were fitted to the Hill equation yielding concentrations of half-maximal inhibition (IC50) and maximal response (efficacy) values.
qHTS protocol for ER-alpha beta-lactamase assay in antagonist mode
[Step] [Parameter] [Value] [Description]
1. Reagent; 5 uL; 5000 cells/well
2. Incubation; 37 C for 4 hrs
- Dose response, Start 38uM, 1:2 dilutions with duplicates
- Two columns with 38 and 19uM (final) concentration.
5. Agonist (Stimulator); 1uL; 17-beta-estradiol at 0.5nM (final) concentration
6. Incubation; 37 C for 18 hrs
7. Detection reagent; 1 uL of CCF4-dye
8. Incubation; RT for 2 hrs
9. Detection; Fluorescence; Envision plate reader or Acumen plate reader
In general terms: Quantitative high-throughput screening tests each substance at several concentrations.
Regarding `CCOc1ccccc1N`, the result was inactive. Regarding `CO[Si](CCCNCCC[Si](OC)(OC)OC)(OC)OC`, the outcome was inactive. For the compound `CCCC(Cl)CCCC(Cl)CCC(Cl)CCC(Cl)CCC(Cl)CCCC(Cl)CCC` (stereo not given), the outcome was inactive.

In the case of `OC1CCCC1`, the outcome was inactive. Turning to `O=Nc1ccc(NO)cc1`, the result was inactive. Consider `COc1ccc(N)c(OC)c1`, for which the outcome was inactive.

With `Cc1c(N)cccc1[N+](=O)[O-]`, the result was inactive. With `Cc1cccc([N+](=O)[O-])c1C(=O)O`, the result was inactive. For the compound `C=C(C)C1CC=C(C)C(OC(C)=O)C1` (stereo not given), the result was inactive. For the compound `CCOC(C)(C)C`, the outcome was inactive.

As to `O=[N+]([O-])c1cccc(C(F)(F)F)c1`, the result was inactive. In the case of `CC(CCl)OC(C)CCl` (stereo not given) it was “inactive”; in that of `CC(C)c1ccccc1`, “inactive”; in that of `CCN(Cc1ccccc1)c1ccccc1`, “inactive”. In the case of `CC=O` it was “inactive”; in that of `O=C(Cl)c1c(Cl)cccc1Cl`, “inactive”. As for `NC(=O)NC(N)=O`, the result was inactive. The same measure for `CC(C)CCOC(=O)/C=C/c1ccccc1`: “inactive”; for `CC(=O)c1cccc([N+](=O)[O-])c1`: “inactive”; for `Cc1ccc(Cl)cc1`: “inactive”.

Turning to `Oc1cccc(Nc2ccccc2)c1`, the outcome was inactive.

As for `Cc1cc(C)cc(N)c1`, the outcome was inactive. In the case of `Nc1cccc(O)c1` it was “inactive”; in that of `Cc1ccc(C)c(N)c1`, “inactive”. As to `Cc1cc(C)cc(O)c1`, the result was inactive. For `O=C(O)CNC(=O)c1ccc(CO)o1`, the result was inactive. Consider `CCCCN(CCO)CCCC`, for which the result was inactive. With `Cc1cc(C)cc([N+](=O)[O-])c1`, the outcome was inactive.

For `CNc1ccccc1`, the result was inactive. For the compound `O=[N+]([O-])c1ccc(CCO)cc1`, the outcome was inactive. In the case of `C=C(C)C(=O)OCC(C)C`, the outcome was inactive.

In the case of `CC(C)CO`, the outcome was inactive. Take `CC(C)N(C)C`: the result was inactive. The same measure for `O=Cc1c(Cl)cccc1Cl`: “inactive”; for `O=[N+]([O-])c1cccc(Cl)c1`: “inactive”; for `O=C(O)c1ccc(Cl)c(Cl)c1`: “inactive”. In the case of `CC#N`, the outcome was inactive. In the case of `CCCCCCC=O` it was “inactive”; in that of `CCCCCCCCC`, “inactive”. In the case of `COC(=O)CC#N` it was “inactive”.

These data come from PubChem BioAssay (NCATS).
